Data reported in PubChem BioAssay.

Target: Fibroblast growth factor 2 (Homo sapiens) (UniProt P09038)
Experiment: FGF2 binders on small-molecule microarrays, primary screen, biochemical, small-molecule microarray, 635/667 nm fluorescence (AID 1133)
Settings: small-molecule microarray binding, FGF2, fluorescence 635/667; higher = more signal

Sequence of Fibroblast growth factor 2 (Homo sapiens) (P09038 whole entry, looked up): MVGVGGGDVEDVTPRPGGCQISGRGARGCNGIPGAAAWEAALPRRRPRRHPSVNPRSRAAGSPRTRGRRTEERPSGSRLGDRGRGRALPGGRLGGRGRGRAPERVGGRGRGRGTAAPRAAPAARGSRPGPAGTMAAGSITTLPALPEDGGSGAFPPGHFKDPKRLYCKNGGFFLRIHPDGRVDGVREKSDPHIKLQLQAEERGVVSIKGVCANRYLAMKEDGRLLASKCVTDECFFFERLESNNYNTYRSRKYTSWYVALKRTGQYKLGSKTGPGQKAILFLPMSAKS

SMILES | composite z-score
COc1ccc(C(O)C2C=CC3C(=O)N(c4ccccc4)C(=O)C3N2Nc2ccc([N+](=O)[O-])cc2)cc1OCc1ccccc1 (stereo not drawn) | 0.156
[N-]=[N+]=NCc1ccccc1C[C@]1(C(=O)NCC(O)CO)N=C(c2ccc(OCCCO)cc2)O[C@H]1c1ccccc1N=[N+]=[N-] (stereo partly drawn) | -0.189
CCOC(=O)C[C@H]1[C@H](OC(=O)Cc2ccc3c(c2)OCO3)[C@@H](NC(=O)c2ccc(-c3ccccc3)cc2)c2cc(OCCCO)ccc2N1C(=O)c1ccccc1 | 0.685
CS(=O)(=O)CCOC(=O)C1=CC(CCCO)=CC(c2cccs2)N(Cc2cc3c(cc2Br)OCO3)C=C1C(=O)OCCS(C)(=O)=O (stereo not drawn) | 0.564
COc1ccc([Si](C)(C)[C@H]2[C@H](CC(=O)N(CCO)Cc3ccccc3)O[C@@]3(C(=O)N(Cc4cccc(N5CCC5=O)c4)c4ccccc43)[C@@H]2C)cc1 | 1.68
COc1cccc(C(=O)O[C@H]2CC[C@]3(C)C4=C(CCC3C2(C)C)[C@]2(C)CC[C@H]([C@H](C)CCCC(C)C)[C@@]2(C)CC4)c1 (stereo partly drawn) | 0.281
CC(C)NC(=O)[C@@H]1c2ccccc2C(=O)N(Cc2ccccc2)[C@H]1c1ccc(CO)cc1 | 0.394
COc1ccc([Si](C)(C)[C@@H]2[C@@H](CC(=O)N(CCO)Cc3ccccc3)O[C@]3(C(=O)N(C)c4ccccc43)[C@H]2C)cc1 | 1.4

Tested on: not listed separately
Experiment: mitochondrial membrane potential change in A549 cells, profiling panel, cell-based, JC-1 fluorescence, basal, 24 h, 100 nL (AID 1138);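 note: A549 lung adenocarcinoma cells under basal conditions with no added stimulus; test concentration not given here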
Settings: higher = more signal

SMILES | z-score
CC(C)c1ccc(NN2C(C(O)c3c(F)cccc3Cl)C=CC3C(=O)N(c4ccccc4)C(=O)C32)cc1 (stereo not drawn) | -1.27
CC(C)(C)OC(=O)CC[C@@]1(C(=O)O)N=C(c2ccc(OCCCO)cc2)O[C@@H]1c1ccccc1N=[N+]=[N-] | -1.49
COC(=O)C[C@@H]1C[C@H](C)[C@]2(O1)C(=O)N(Cc1ccccc1)c1ccc(NC(C)=O)cc12 | -1.05
COCC1=C2[C@@H](CCc3ccccc3)OB(O)C[C@@H]2[C@@H]2C(=O)N(Cc3ccccc3)C(=O)[C@@H]2C1 | 0.092
C=CCOC(=O)[C@@H]1[C@H]2C(=O)O[C@H](c3ccccc3)[C@H](c3ccccc3)N2[C@H](c2ccc(OCCOC(=O)[C@@H]3C[C@@H]4C(=O)NCC(=O)N4[C@@H]3c3cccc(OCCO)c3)cc2)[C@@]12C(=O)Nc1ccc(I)cc12 | -1.21
C=CCC(OC(C)=O)[C@@H]1[C@@H](N(Cc2cccc3ccccc23)C(=O)c2ccc(C)cc2)c2cc(OCCCO)ccc2N1C(=O)Cc1ccc(OC)cc1 (stereo partly drawn) | 1.3
O=C1OCCC=C[C@H]2OC34C=CCN(Cc5ccccc5)C(=O)[C@H]3N(CCCCCO)C(=O)[C@@H]4C12 (stereo partly drawn) | 0.758
O=C(OCCF)C1=CCC(c2cccc(Cl)c2)O1 (stereo not drawn) | -0.218
[N-]=[N+]=NCc1ccccc1[C@@H]1OC(c2ccc(OCCCO)cc2)=N[C@]1(Cc1ccccc1)C(=O)N1CCCCC1 | 2.06
Cc1cc(C)c(C(O)C2C=CC3C(=O)N(c4ccccc4)C(=O)C3N2Nc2ccc(C#N)cc2)c(C)c1 (stereo not drawn) | -0.613
C=C[C@@H](COC(C)=O)N(Cc1ccccc1[N+](=O)[O-])S(=O)(=O)c1ccc(Br)cc1 | 0.505
COc1ccc(C#Cc2ccc3c(c2)[C@]2(C(=O)N3)[C@H](c3ccc(O)cc3)N3[C@H](c4ccccc4)[C@H](c4ccccc4)OC(=O)[C@H]3[C@@H]2C(=O)NC[C@H](O)c2ccccc2)cc1 | -1.26
C=CCNC(=O)[C@@H]1[C@H]2C(=O)O[C@H](c3ccccc3)[C@H](c3ccccc3)N2[C@H](c2ccccc2OCCO)[C@@]12C(=O)Nc1ccc(C#CC3=CCCCC3)cc12 | -1.55
[N-]=[N+]=NCc1ccccc1[C@@H]1OC(c2ccc(OCCCO)cc2)=N[C@]1(Cc1ccccc1N=[N+]=[N-])C(=O)NCc1ccccc1 | 0.249
COCCOC(=O)N1C(=O)[C@@]2(c3cc(C#CCCO)ccc31)[C@H](c1ccccc1OCCO)N1[C@H](c3ccccc3)[C@H](c3ccccc3)OC(=O)[C@H]1[C@@H]2C(=O)N1CCN(c2ncccn2)CC1 | -0.835
CCCCC=C[C@@H](NC(=O)c1ccc(C(=O)OC)cc1)c1ccccc1 | 0.769
CC(C)NC(=O)[C@@H]1c2ccccc2C(=O)N(Cc2ccccc2Cl)[C@H]1c1ccc(CO)cc1 | 2.55
COc1cc2c(cc1OC)CN(C(=O)[C@@H]1[C@H]3C(=O)O[C@H](c4ccccc4)[C@H](c4ccccc4)N3[C@H](c3ccccc3OCCO)[C@@]13C(=O)Nc1ccc(C#CCNC(N)=O)cc13)CC2 | -0.864

SMILES | z-score
O=C1C=CC(=O)[C@@H]2CC(COc3ccccc3)=C3[C@@H](CCc4ccccc4)OB(O)C[C@@H]3[C@H]12 | -1.59
O=C(NCc1ccccc1)[C@]1(CCS(=O)(=O)c2ccccc2)N=C(c2ccc(OCCCO)cc2)O[C@@H]1c1ccccc1 | -0.864
COc1ccc(C#Cc2ccc3c(c2)[C@]2(C(=O)N3)[C@H](C(=O)NC[C@H](O)c3ccccc3)[C@H]3C(=O)O[C@H](c4ccccc4)[C@H](c4ccccc4)N3[C@@H]2c2ccc(OCCO)cc2)cc1 | -1.96
CCOc1cc(C(O)C2C=CC3C(=O)N(c4ccccc4)C(=O)C3N2Nc2ccc([N+](=O)[O-])cc2)ccc1O (stereo not drawn) | -1.52
[N-]=[N+]=NCc1ccccc1C[C@]1(C(=O)NCCN2CCOCC2)N=C(c2ccc(OCCCO)cc2)O[C@H]1c1ccccc1N=[N+]=[N-] | 1.29
C=C[C@@H](COC(C)=O)N(Cc1ccc([N+](=O)[O-])cc1)S(=O)(=O)c1ccc(Br)cc1 | 1.6
COc1ccc(CCNC(=O)[C@@]2(c3ccc([N+](=O)[O-])cc3)CC(=O)N(CC34CC5CC(CC(C5)C3)C4)[C@@H]2c2ccc(CO)cc2)cc1 | -0.483
COCC(=C=CC[C@H](O)c1ccc(OCCO)cc1)C[C@H](O)c1cc(Cl)cc(Cl)c1O | 0.268
CO[C@H]1O[C@H](CO)[C@@H](OC(=O)Nc2ccc3c(c2)OCO3)[C@H](OC(=O)Nc2ccccc2)[C@H]1OC(=O)Nc1ccccc1 | -0.925
COc1ccc(C(O)C2C=CC3C(=O)N(c4ccccc4)C(=O)C3N2Nc2ccc([N+](=O)[O-])cc2)cc1OCc1ccccc1 (stereo not drawn) | 0.41
[N-]=[N+]=NCc1ccccc1C[C@]1(C(=O)NCC(O)CO)N=C(c2ccc(OCCCO)cc2)O[C@H]1c1ccccc1N=[N+]=[N-] (stereo partly drawn) | 1.63
CCOC(=O)C[C@H]1[C@H](OC(=O)Cc2ccc3c(c2)OCO3)[C@@H](NC(=O)c2ccc(-c3ccccc3)cc2)c2cc(OCCCO)ccc2N1C(=O)c1ccccc1 | 2.42
CS(=O)(=O)CCOC(=O)C1=CC(CCCO)=CC(c2cccs2)N(Cc2cc3c(cc2Br)OCO3)C=C1C(=O)OCCS(C)(=O)=O (stereo not drawn) | 1.26
COc1ccc([Si](C)(C)[C@H]2[C@H](CC(=O)N(CCO)Cc3ccccc3)O[C@@]3(C(=O)N(Cc4cccc(N5CCC5=O)c4)c4ccccc43)[C@@H]2C)cc1 | -0.166
COc1cccc(C(=O)O[C@H]2CC[C@]3(C)C4=C(CCC3C2(C)C)[C@]2(C)CC[C@H]([C@H](C)CCCC(C)C)[C@@]2(C)CC4)c1 (stereo partly drawn) | 0.434
CC(C)NC(=O)[C@@H]1c2ccccc2C(=O)N(Cc2ccccc2)[C@H]1c1ccc(CO)cc1 | 0.484
COc1ccc([Si](C)(C)[C@@H]2[C@@H](CC(=O)N(CCO)Cc3ccccc3)O[C@]3(C(=O)N(C)c4ccccc43)[C@H]2C)cc1 | 0.194
